# Assay results reported in PubChem BioAssay (NCI).
# Where “and” joins values, the source holds several entries; their conditions need not be identical. Equal values may be shown once. The panel holds about 83,000 compounds, 20% with a hit somewhere; the sample as a whole holds those more often.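 Activity criterion: percent growth below 10, measured after cells in 96-well plates were exposed to a single compound concentration for 48 hours.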 Calls of active or inactive are those of the source.
# Tested on: MDA-MB-468 breast
# Assay: NCI-60 one-dose screen, 48 h (100 = growth as untreated, 0 = no growth, -100 = all killed)
# Details: 10 µM unless noted
row,Compound,growth
1,C=CCn1c(SCC(=O)Nc2ccc(/C(C)=N\O)cc2)nnc1-c1cc(-c2ccc(OC)cc2)nc2ccccc12,17.3% (inactive)
2,CN(C)CCOc1cccc(-c2nc3sccn3c2-c2ccnc(S(C)(=O)=O)n2)c1,92% (inactive)
3,COc1cc(/C=C2\C=C(c3ccc(F)cc3)N(Cc3ccccc3)C2=O)cc(OC)c1OC,49.9% (inactive)
4,CCCc1cc2c(cc1CN(Cc1cc3c(cc1CCC)OCO3)C(=N)OCC)OCO2,60.8% (inactive)
5,CCOC(=O)Cn1nnc(-c2ccc(OCc3ccccc3F)cc2)n1,90.4% (inactive)
6,CCCn1ccnc1C(O)c1ccc(OCc2ccccc2)c(OC)c1 (configuration not stated),90.5% (inactive)
7,C=C1C(=O)O[C@H]2[C@H]1CC/C(COC(=O)CCCC(=O)OC/C1=C/CC[C@@]3(C)O[C@H]3[C@H]3OC(=O)C(=C)[C@@H]3CC1)=C\CC[C@@]1(C)O[C@@H]21,-19.1% (active)
8,CN(Cc1ccccc1)c1nc(Cl)c(C2CC(c3ccc(Cl)cc3)=NN2c2cc(Cl)cc(Cl)c2)s1 (configuration not stated),101% (inactive)
9,O=c1cc(N/N=C/c2ccc(F)cc2)c2cc(Cl)ccc2[nH]1,73% (inactive)
10,c1ccc2sc(SCCCn3ccnc3)nc2c1,61.8% (inactive)
11,CCCCCC(=O)O[C@]1(C(C)=O)CCC2C3CCC4=CC(=O)CC[C@]4(C)C3CC[C@@]21C (some centres not stated),-2.63% (active)
12,COc1cc(Nc2nc(NCCN)nc3cc[nH]c(=O)c23)cc(OC)c1,3.37% (active)
13,O=C(OCc1ccc2c(Cl)cc(Cl)c(O)c2n1)N1CCN(C(=O)c2cc3ccccc3[nH]2)CC1,10.3% (inactive)
14,O=C(O)c1ccc(CNc2ccc(C(=O)CCl)cc2)cc1,63.8% (inactive)
15,CN(C)CCn1c2ccc(N)cc2c2nc3ccccc3nc21,23.7% (inactive)
16,Cc1cccc(N2C(=O)/C(=C/C(Cl)=C/c3ccc([N+](=O)[O-])cc3)SC2=S)c1C,11.6% (inactive)
17,CC(=O)c1ccc2c(c1)CCc1ccccc1-2,94.9% (inactive)
18,N#C/C(=C\c1cccc2c1OCO2)C(=O)Nc1sc2c(c1C#N)CCCC2,100% (inactive)
19,C=C1C(=O)O[C@H]2[C@H]1CC/C(COC(=O)NCc1c[nH]c3ccccc13)=C\CC[C@@]1(C)O[C@@H]21,48% (inactive)
20,COc1ccc(-c2cc(C(=O)Nc3nc4cc(C)c(C)cc4s3)nc3cc(-c4ccccc4)nn23)cc1OC,109% (inactive)
21,Nc1nc2c(c3ncccc13)C(c1cccc(Br)c1)Cc1ncccc1-2 (configuration not stated),13.7% (inactive)

row,Compound,growth
1,COc1cc2nc3cc([N+](=O)[O-])ccc3c(NCCNCC(C)(C)O)c2cc1OC,-37.5% (active)
2,Oc1[nH]c2ccccc2c1N=Nc1nnc2n1N=C(c1ccccc1)CS2,104% (inactive)
3,CN(C)CCCn1c2c(c3ccc(-c4ccn[nH]4)cc3c1=O)C(=O)c1ccccc1-2,35% (inactive)
4,O=C(CCCCCCNC(=O)c1csc(Br)n1)NO,26.6% (inactive)
5,C=C1NC(=O)C(C(C)CC)NC(=O)C2CSCC(NC(=O)CCC(=O)O)C(=O)NC(Cc3ccccc3)C(=O)NC(C)C(=O)NC(CC(C)CC)C(=O)NC(C(=O)NC(Cc3ccccc3)C(=O)N3CCCC3C(=O)N2)C(C)OC(=O)C(CO)NC(=O)C(C(O)COC)N(C)C(=O)C(C(C)C)NC(=O)C(CC(C)CC)NC1=O (configuration not stated),0.0436% [6 µM] (active)
6,CC[N+](CC)(CC(=O)Nc1c(C)cccc1C)Cc1ccccc1,63.8% (inactive)
7,Cc1nc2ccccc2c(/C=C/c2ccc(Cl)cc2)c1C(=O)/C=C/c1ccccc1,12.7% (inactive)
8,CC(C)CC1NC(=O)C(CC(C)C)N(CO)C1=O (configuration not stated),99.3% (inactive)
9,CN1CCN(Cc2ccc(NC(=O)c3[nH]ncc3Nc3cc(OC4CCCC4)ncn3)cc2)CC1,16.1% (inactive)
10,NC(=O)OCCO,113% (inactive)
11,CCOC(=O)c1c(C)n(-c2ccc(Cl)cc2)c2ccc(OC(=O)/C=C/c3ccccc3)cc12,22.9% (inactive)
12,CC1=C(C)C(=O)C(Nc2ccc3c(c2)OCO3)=C(Br)C1=O,36.3% (inactive)
13,O=C(Nc1cccc(Br)c1)Oc1ccc(Cl)c2cccnc12,-9.1% [100 µM] (active)
14,C/C=C/C=N/NC(=S)Nc1ccccc1,107% (inactive)
15,CC(=O)Nc1ccc([I+]c2ccc([N+](=O)[O-])cc2)cc1,41.7% (inactive)
16,CCCCCc1ccc(S(=O)(=O)N(C(C)=O)c2cccc(-c3csc(N(CCN4CCN(C)CC4)C(C)=O)n3)c2)cc1,-10.9% (active)
17,CCCCCCCCN(CCCCCCCC)CC(O)c1ccc(Cl)c(C)c1Cl (configuration not stated),105% (inactive)
18,C#Cc1cccc(NC(=O)Nc2cccc(N=C=S)c2)c1,106% [8.25 µM] (inactive)
19,CCCCC(=O)Nc1ncc(Cc2ccccc2Cl)s1,14.1% (inactive)
20,COc1ccc2nc(-c3ccc(Cl)cc3)cc(-c3nnc(SCC(=O)Nc4ccc(C(C)=O)cc4)n3-c3ccccc3)c2c1,91.2% (inactive)
21,NC(N)=N/N=C/c1ccc([N+](=O)[O-])cc1,85.5% (inactive)

row,Compound,growth
1,C#C[C@]1(O)CC[C@H]2[C@@H]3CC=C4c5sc(-c6ccc(F)cn6)nc5CC[C@]4(C)[C@H]3CC[C@@]21C,43.4% (inactive)
2,Cc1cc(Cl)nc(N2CCN(CCNc3ccnc4cc(Cl)ccc34)CC2)n1,4.38% (active)
3,CCOC(=O)/C=C/c1c(C)[nH]c(=O)[nH]c1=O,72.8% (inactive)
4,CCCCCCNC(=O)Oc1ccc(/C(=C(/CC)Cc2ccccc2)c2ccc(OCCCN(C)C)cc2)cc1,89.5% (inactive)
5,CO[C@H]1CC(c2ccc[nH]2)=N[C@]12O[C@@H](C)C[C@@H]1CCCCCCCc3ccc([nH]3)[C@H]12,1.37% (active)
6,C=CCCCCOc1ccccc1-c1cnc(OCCCCC=C)n1C,25.5% (inactive)
7,Cc1nc2cnc(N)c(C#Cc3cncc(C(=O)Nc4ccc(CN5CCN(C)CC5)c(C(F)(F)F)c4)c3)c2nc1C,55.8% (inactive)
8,Oc1c(Cl)c2ccccc2c2ccccc12,112% (inactive)
9,Cc1ccc(CCCC(=O)O)c(C)c1,91.7% (inactive)
10,COc1ccc(-c2nnc(COc3ccc(Cl)cc3Cl)o2)cc1OC,71.9% (inactive)
11,O=C(Nc1ccccc1O)c1ccccc1Nc1ccnc(C(F)(F)F)c1,116% (inactive)
12,O=C1/C(=C/c2ccccc2[N+](=O)[O-])Oc2ccc(O)cc21,20.3% (inactive)
13,Nc1nc(N)c2c(n1)NC(c1ccccc1)C1CCc3ccccc3C1=N2 (configuration not stated),-12.7% (active)
14,COC(=O)[C@H](CC(C)C)NC(=O)NC(=O)NC(=O)CI,75.9% (inactive)
15,Cc1cccc2c3c(sc12)C(c1ccc(F)cc1)C(C#N)=C(N)O3 (configuration not stated),24.3% (inactive)
16,O=C1Nc2ccccc2C12C=C(c1ccccc1)Nc1c2c(-c2ccccc2)nn1-c1ccccc1 (configuration not stated),105% (inactive)
17,COc1ccc(OC2=C(C#N)C(=N)N3c4ccccc4Sc4ccccc4C3N2)cc1 (configuration not stated),94.5% (inactive)
18,Cc1nc(NN)c([N+](=O)[O-])c(NN)n1,122% (inactive)
19,O=C(Nc1ccc(Br)cc1)c1cc(Br)ccc1O,-18.1% (active) and 15% (inactive)
20,Cc1c(C(N)=O)sc2c1C(=O)N(Cc1ccccc1)C1=NN=C(c3ccc(Cl)cc3)CN12,60.1% (inactive)
21,O=C1c2ccccc2C(=O)N1c1ccccc1,108% (inactive)

row,Compound,growth
1,c1ccc(CC(NCCNC(Cc2ccccc2)c2ccccc2)c2ccccc2)cc1 (configuration not stated),-32.9% (active)
2,CS(=O)(=O)Nc1cc(-c2ccc3ncnc(Nc4ccc(F)c(Cl)c4)c3c2)cnc1Cl,-43.3% (active)
3,CN1CCN(CC(=O)N2c3cccc4cccc(c34)N(C(=O)CN3CCN(C)CC3)C2c2cn(-c3ccccc3)nc2-c2cccc([N+](=O)[O-])c2)CC1,-68.9% (active)
4,ClC1=C(Br)C(Br)(Br)C(=C(Br)Br)C1(Br)Br,74.4% (inactive)
5,CCn1cc(C(=O)O)c(=O)c2cnc(N3CCCC3)nc21,99.2% (inactive)
6,C=C(CNCCc1ccc(O)cc1)[C@@H]1CC[C@]2(CO)CC[C@]3(C)[C@H](CC[C@@H]4[C@@]5(C)CCC(NCCO)C(C)(C)[C@@H]5CC[C@]43C)[C@@H]12 (some centres not stated),-84.3% (active)
7,CC/C=C\C/C=C/C=C1/C(=O)C=C[C@@H]1C/C=C\CCCC(=O)OC,19.8% (inactive)
8,CCOC(=O)C1=C(COCCN)NC(C)=C(C(=O)OC)C1c1ccccc1Cl (configuration not stated),17% (inactive)
9,COc1ccc(O)c(-c2cc(-c3ccc(Cl)cc3)c(C#N)c(=O)[nH]2)c1,78.8% (inactive)
10,Cc1ccc(N=C=C(c2ccccc2)c2ccccc2)cc1,69.1% (inactive)
11,Clc1ccc(C(/C=C/c2sc(Cl)nc2Cl)=N/Nc2cc(Cl)cc(Cl)c2)cc1,107% (inactive)
12,O=C(Nc1ccc(N=Nc2ccccc2)cc1)c1cccc2ccccc12,41.9% (inactive)
13,COc1ccc(Oc2ccc(/C=N/NC(=O)CSc3nc4ccccc4c(=O)n3-c3ccc(Cl)cc3)cc2)cc1,66.8% (inactive)
14,CCOC(=O)C12CCCC1=CC(=O)CC2 (configuration not stated),110% (inactive)
15,Cc1cccc(Cl)c1NC(=O)c1cnc(Nc2cc(N3CCOCC3)cc(S(C)(=O)=O)c2)s1,26.7% (inactive)
16,COc1cc(/C=C2\CCCC3=C2N=C2SC(C)=CN2C3c2cc(OC)c(OC)c(OC)c2)cc(OC)c1OC (configuration not stated),-20.7% (active)
17,O=C1Nc2ccccc2/C1=C/c1cccn1CCCCn1c2ccccc2c(=O)c2ccccc21,51% (inactive)
18,CCOC(=O)C(CNc1ccccc1)C(=O)OCC,93.3% (inactive)
19,Cc1ccc(-c2csc(NC(=O)CN3CCN(c4cc5c(cc4F)c(=O)c(C(=O)O)cn5C4CC4)CC3)n2)cc1,3.21% (active)
